# Records with an inconclusive call do not appear. For part of these data: Potency and affinity values are given separately. Some of the results follow. The source made the active and inactive calls.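 The calls were made as follows, unless noted: active = fitted half-maximal concentration within 10 nM to 100 µM, steepness 0.5 to 2, significant signal drop, low assay interference; inactive = the rest.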
# Tests used:
# [1] = target: Cell division control protein 42 homolog (Homo sapiens) (UniProt P60953); assay: activated mutant Cdc42 GTP-binding inhibitors, dose response, biochemical, multiplex bead flow cytometry, Bodipy-FL-GTP (AID 1333;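 active = fitted half-maximal concentration within the tested dose range, moderate curve steepness, a statistically real signal drop, and little compound fluorescence or tag-binding interference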)
# Cell division control protein 42 homolog (Homo sapiens), sequence (P60953 whole entry, looked up): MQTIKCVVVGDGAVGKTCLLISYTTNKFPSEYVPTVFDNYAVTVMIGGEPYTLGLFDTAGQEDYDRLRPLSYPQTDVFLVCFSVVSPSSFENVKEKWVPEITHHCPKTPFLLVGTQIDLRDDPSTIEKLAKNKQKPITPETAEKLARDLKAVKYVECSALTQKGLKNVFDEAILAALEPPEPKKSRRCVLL
# [2] = target: Cell division control protein 42 homolog (Homo sapiens) (UniProt P60953); assay: wildtype Cdc42 GTP-binding inhibitors, dose response, biochemical, multiplex bead flow cytometry, Bodipy-FL-GTP (AID 1334;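 active = fitted half-maximal concentration within the tested range, moderate curve steepness, significant signal drop, and little compound fluorescence or bead-linkage interference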); conditions: bead-based flow cytometry, Bodipy-FL-GTP binding to GST-Cdc42; at 100 µM (top of the series) unless noted
# [3] = target: GTPase HRas (Homo sapiens) (UniProt P01112); assay: inhibitors of GTP binding to wildtype Ras, dose response, biochemical, multiplex bead flow cytometry (AID 1335); conditions: bead-based flow cytometry, Bodipy-GTP binding to GST-Ras; at 100 µM (top of the series) unless noted
# GTPase HRas (Homo sapiens), sequence (P01112 whole entry, looked up): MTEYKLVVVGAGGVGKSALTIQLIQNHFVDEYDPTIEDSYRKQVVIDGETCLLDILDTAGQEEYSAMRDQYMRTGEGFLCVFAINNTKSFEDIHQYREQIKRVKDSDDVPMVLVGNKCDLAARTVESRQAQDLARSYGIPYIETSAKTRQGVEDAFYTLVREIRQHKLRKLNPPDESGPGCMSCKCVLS
# [4] = system: Ras-related protein Rab-7a (dog), GTP binding; assay: Rab7 GTP binding inhibitors, potency, dose response, biochemical, wildtype, multiplex bead flow cytometry (AID 1336; call rule not given here)
# [5] = target: Ras-related C3 botulinum toxin substrate 1 (Homo sapiens) (UniProt P63000); assay: wildtype Rac1 GTP binding inhibitors, dose response, biochemical, multiplex bead flow cytometry (AID 1340;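 active = dose curve with midpoint inside tested range, moderate steepness, plateau gap beyond fit error, low compound glow and bead-link interference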); conditions: GST-Rac1 beads, Bodipy-FL-GTP binding; at 100 µM (top of the series) unless noted
# [6] = target: GTPase HRas (Homo sapiens) (UniProt P01112); assay: activated Ras mutant GTP binding inhibitors, dose response, biochemical, multiplex bead flow cytometry (AID 1341;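 active = dose-response curve with midpoint inside the tested range, moderate steepness, significant amplitude and little compound fluorescence or bead-attachment interference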;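 also: GST-tagged constitutively activated Ras mutant immobilized on beads and multiplexed with other GTPases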)
# [7] = RPL19A-GFP modulators, yeast TOR pathway, confirmation, cell-based, S. cerevisiae, flow cytometry, cherry picks, mother/daughter gates (AID 2270;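 active = GFP response below 50% of the DMSO control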); conditions: S. cerevisiae RPL19A-GFP strain, 3 h, at 10 µM, stronger effect = lower value, 100 = same GFP as DMSO wells
# [8] = LAP4-GFP expression modulators in yeast, confirmation, cell-based, cherry picks, flow cytometry, mother/daughter gates (AID 2271;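 active = GFP response above 150% of the DMSO control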;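 also: ratio of sample to DMSO plate mean so 100% equals DMSO level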); conditions: S. cerevisiae LAP4-GFP strain, 3 h, at 10 µM, stronger effect = higher value, 100 means same as DMSO control
# [9] = modulators of MEP2-GFP levels in yeast, confirmation, S. cerevisiae, flow cytometry GFP, cherry picks (AID 2272;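 active = GFP response above 150% of the DMSO control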;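 also: ratio of well signal to plate DMSO mean so 100% equals DMSO level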); conditions: S. cerevisiae MEP2-GFP strain, 3 h, at 10 µM, stronger effect = higher value
# [10] = AGP1-GFP expression modulators, hit retest, confirmation, cell-based, flow cytometry, S. cerevisiae, cherry picks (AID 2273;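 active = GFP response above 150% of the DMSO level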;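 also: median GFP channel fluorescence over the whole cell population gate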); conditions: S. cerevisiae AGP1-GFP strain, 3 h, at 10 µM
# [11] = modulators of CIT2-GFP expression in yeast, confirmation, S. cerevisiae, GFP fusion, cherry picks, mother/daughter gates (AID 2274;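 active = GFP response above 150% of the DMSO level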); conditions: S. cerevisiae CIT2-GFP strain, flow cytometry, 3 h, at 10 µM, stronger effect = higher value
# [12] = target: Regulator of G-protein signaling 16 (Homo sapiens) (UniProt O15492); assay: modulators of RGS–Galpha-o binding, primary screen, biochemical, multiplexed beads, flow cytometry, RGS4/7/8/16/19 (AID 1504); conditions: multiplexed bead flow cytometry, measured here: RGS16 interaction, at 10 µM;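 also: fluorescently labeled Galpha-o bound to GDP with aluminium fluoride binding biotinylated RGS beads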
# [13] = target: Regulator of G-protein signaling 19 (Homo sapiens) (UniProt P49795); assay: as above; conditions: multiplexed bead flow cytometry, measured here: RGS19 interaction, at 10 µM
# [14] = target: Regulator of G-protein signaling 7 (Homo sapiens) (UniProt P49802); assay: as above; conditions: multiplexed bead flow cytometry, measured here: RGS7 interaction, at 10 µM
# [15] = target: Regulator of G-protein signaling 8 (Homo sapiens) (UniProt P57771); assay: as above; conditions: multiplexed bead flow cytometry, measured here: RGS8 interaction, at 10 µM
# [16] = compound autofluorescence in yeast s288c, dose response, artefact control for yeast TOR pathway GFP screen, s288c strain (AID 2757;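 active = fluorescence span over the dose series, or activity score, above about 33, limit read from the data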;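 also: thousands of bead-calibrated equivalent soluble fluorophore molecules from median cell fluorescence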); conditions: S. cerevisiae s288c, 520 nm autofluorescence, flow cytometry, 3 h; at 33 µM; stronger effect = higher value; zero means same as solvent-only cells
# [17] = yeast TOR pathway RPL19A-GFP modulators, primary screen, cell-based, S. cerevisiae, multiplex flow cytometry (AID 1862; in the data active = percent of DMSO control GFP below about 86%;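 also: lower values mimic rapamycin by blocking the RPL19A rise seen in DMSO cells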); conditions: S. cerevisiae RPL19A-GFP strain, flow cytometry fluorescence, 3 h; at 10 µM; stronger effect = lower value
# [18] = modulators of MEP2-GFP levels in yeast, primary screen, S. cerevisiae, multiplex flow cytometry (AID 1867;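 active = GFP response, as percent of the DMSO control, above the screen-wide mean plus 3 SD, about 139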;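 also: median GFP channel fluorescence of barcode-gated MEP2-GFP cells measured by flow cytometry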); conditions: S. cerevisiae MEP2-GFP strain, 3 h, at 10 µM, stronger effect = higher value, 100% means same as DMSO wells
# [19] = modulators of CIT2-GFP expression in yeast, primary screen, S. cerevisiae, GFP fusion, multiplex flow cytometry (AID 1870;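 active = percent response above a set limit, the screen-wide mean plus 3 SD, cut at about 130% in these data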;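 also: barcoded CIT2-GFP strain pooled with four other GFP strains with rapamycin as positive control; median GFP fluorescence per well over plate mean of DMSO wells so 100% = DMSO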); conditions: 3 h, at 10 µM, stronger effect = higher value
# [20] = modulators of LAP4-GFP expression in yeast, primary screen, S. cerevisiae, multiplex flow cytometry (AID 1873;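 active = GFP signal, as percent of the solvent control, above the screen mean plus 3 SD, about 149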); conditions: 3 h, at 10 µM, stronger effect = higher value
# [21] = modulators of AGP1-GFP expression in yeast TOR pathway, primary screen, cell-based, multiplex flow cytometry, S. cerevisiae (AID 1887;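 active = GFP signal above the screen-wide mean plus 3 SD, that is over about 124.5% of the solvent control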;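 also: AGP1-GFP fusion strain of S. cerevisiae within a five-strain barcoded multiplex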); conditions: 3 h, at 10 µM, stronger effect = higher value
# [22] = inhibitors of CD8+ T cell-vesicle binding, pilot screen, LFA-1/ICAM-1 modulator project, MLPCN validation set, flow cytometry (AID 2523;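 active = response below a set limit, under 55% cells CD8-positive and vesicle-bound, and CD8 cells' 90th-percentile brightness under 279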;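 as to vesicle binding response: mean PE anti-B7-1 fluorescence of CD8+ cells relative to row control; 100% = QL9-loaded vesicles with DMSO vehicle in the same plate row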); conditions: 2C mouse CD8+ T cells, at 7 µM, stronger effect = lower value; double positive events: measured here: CD8+/vesicle+ event percentage
# [23] = target: Integrin beta-1 (Homo sapiens) + Integrin alpha-4 (Homo sapiens) (UniProt P13612+P05556); assay: inhibition of HUTS-21 binding to VLA-4, pilot screen, VLA-4 allosteric modulator project, U937 cells, HUTS-21 mAb, flow cytometry, validation set (AID 2674;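 active = inhibition above 50%, about 3 SD of the validation set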;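 also: antibody binding induced by the VLA-4 ligand LDV present at three times its Kd; 0% = LDV ligand with antibody and no compound and 100% = antibody without LDV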); conditions: HUTS-21 LIBS mAb binding, at 6.7 µM, stronger effect = higher value, binding induced by LDV ligand
# Integrin beta-1 (Homo sapiens) + Integrin alpha-4 (Homo sapiens), sequence (P05556 whole entry, looked up): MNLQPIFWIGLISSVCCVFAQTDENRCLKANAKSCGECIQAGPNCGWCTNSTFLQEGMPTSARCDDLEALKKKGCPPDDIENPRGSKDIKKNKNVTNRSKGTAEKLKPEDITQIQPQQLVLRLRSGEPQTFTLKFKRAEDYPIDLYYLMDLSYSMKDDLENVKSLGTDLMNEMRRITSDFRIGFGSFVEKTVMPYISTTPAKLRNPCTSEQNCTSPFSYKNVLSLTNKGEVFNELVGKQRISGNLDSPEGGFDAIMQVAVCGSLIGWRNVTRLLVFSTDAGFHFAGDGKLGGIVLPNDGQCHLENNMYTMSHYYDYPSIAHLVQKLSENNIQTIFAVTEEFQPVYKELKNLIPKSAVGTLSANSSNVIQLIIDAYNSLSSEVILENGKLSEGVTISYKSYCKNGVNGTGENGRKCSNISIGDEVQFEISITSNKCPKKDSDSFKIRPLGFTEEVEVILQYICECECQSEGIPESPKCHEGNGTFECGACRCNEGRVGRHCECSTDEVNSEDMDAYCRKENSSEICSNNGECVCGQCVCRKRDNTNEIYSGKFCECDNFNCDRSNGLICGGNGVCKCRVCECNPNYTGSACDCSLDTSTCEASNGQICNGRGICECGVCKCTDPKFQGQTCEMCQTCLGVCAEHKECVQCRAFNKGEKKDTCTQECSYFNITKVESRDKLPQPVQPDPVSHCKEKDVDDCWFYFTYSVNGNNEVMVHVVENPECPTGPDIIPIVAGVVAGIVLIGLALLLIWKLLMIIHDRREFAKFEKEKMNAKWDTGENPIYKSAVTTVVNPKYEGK
# Integrin beta-1 (Homo sapiens) + Integrin alpha-4 (Homo sapiens), sequence (P13612 whole entry, looked up): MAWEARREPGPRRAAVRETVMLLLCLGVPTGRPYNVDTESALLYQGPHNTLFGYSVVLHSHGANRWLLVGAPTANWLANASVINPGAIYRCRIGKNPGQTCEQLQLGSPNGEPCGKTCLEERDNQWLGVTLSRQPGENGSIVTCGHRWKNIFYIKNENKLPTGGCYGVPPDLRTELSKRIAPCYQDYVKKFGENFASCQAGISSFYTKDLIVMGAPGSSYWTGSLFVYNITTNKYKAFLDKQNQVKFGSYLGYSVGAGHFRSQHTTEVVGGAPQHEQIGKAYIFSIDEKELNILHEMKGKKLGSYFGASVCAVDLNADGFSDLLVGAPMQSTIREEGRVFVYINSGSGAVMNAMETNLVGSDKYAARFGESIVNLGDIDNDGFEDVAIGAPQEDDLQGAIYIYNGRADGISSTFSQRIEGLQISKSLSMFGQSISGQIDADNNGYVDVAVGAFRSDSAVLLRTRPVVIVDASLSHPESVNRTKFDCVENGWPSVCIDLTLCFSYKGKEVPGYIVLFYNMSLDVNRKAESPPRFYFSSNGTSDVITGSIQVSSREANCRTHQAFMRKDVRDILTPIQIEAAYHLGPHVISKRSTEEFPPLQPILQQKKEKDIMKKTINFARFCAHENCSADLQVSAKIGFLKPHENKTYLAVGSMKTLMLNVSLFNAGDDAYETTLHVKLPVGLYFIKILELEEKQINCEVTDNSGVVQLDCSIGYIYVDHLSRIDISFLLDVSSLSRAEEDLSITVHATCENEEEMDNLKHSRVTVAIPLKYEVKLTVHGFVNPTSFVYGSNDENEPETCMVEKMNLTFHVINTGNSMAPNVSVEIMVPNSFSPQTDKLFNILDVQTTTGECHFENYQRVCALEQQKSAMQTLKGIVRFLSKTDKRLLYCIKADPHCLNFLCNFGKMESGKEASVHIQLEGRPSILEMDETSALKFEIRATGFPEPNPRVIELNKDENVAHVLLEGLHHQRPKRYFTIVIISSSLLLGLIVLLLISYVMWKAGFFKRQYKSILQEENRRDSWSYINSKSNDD
# [24] = superoxide lowering in aged yeast cells, pilot screen, validation compound set (AID 2706;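 active = superoxide response below 65% of plate, a cut near 3 SD across the whole screen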;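 also: yeast exposed to compound for one week at 30 degrees C before staining; 100% = mean of all compound wells on the same plate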); conditions: S. cerevisiae aging, superoxide DHE fluorescence; at 10 µM; stronger effect = lower value
# [25] = target: Beta-adrenergic receptor kinase 1 (Homo sapiens) (UniProt P25098); assay: GRK2 binders displacing RNA aptamer, biochemical, validation, human GRK2, bead flow cytometry (AID 488806;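 active = aptamer binding inhibition above 30%, about 3 SD of noise from non-fluorescent compounds; inactive = inhibition at or below 30%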); conditions: bead-bound GRK2, FAM-aptamer displacement, at 10 µM, stronger effect = higher value
# [26] = target: Beta-2 adrenergic receptor (Homo sapiens) (UniProt P07550); assay: beta2AR agonists driving receptor internalization, pilot screen, cell-based, FAP fluorogen, flow cytometry, validation set (AID 504459;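 active = percent response above 42, roughly 3 SD of non-fluorescent test compounds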;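 also: agonist-driven loss of surface beta2AR via internalization measured by FAP dye flow cytometry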); conditions: Am2.2-beta2AR cells, FAP surface receptor flow cytometry; at 10 µM; stronger effect = higher value
# Beta-2 adrenergic receptor (Homo sapiens), sequence (P07550 whole entry, looked up): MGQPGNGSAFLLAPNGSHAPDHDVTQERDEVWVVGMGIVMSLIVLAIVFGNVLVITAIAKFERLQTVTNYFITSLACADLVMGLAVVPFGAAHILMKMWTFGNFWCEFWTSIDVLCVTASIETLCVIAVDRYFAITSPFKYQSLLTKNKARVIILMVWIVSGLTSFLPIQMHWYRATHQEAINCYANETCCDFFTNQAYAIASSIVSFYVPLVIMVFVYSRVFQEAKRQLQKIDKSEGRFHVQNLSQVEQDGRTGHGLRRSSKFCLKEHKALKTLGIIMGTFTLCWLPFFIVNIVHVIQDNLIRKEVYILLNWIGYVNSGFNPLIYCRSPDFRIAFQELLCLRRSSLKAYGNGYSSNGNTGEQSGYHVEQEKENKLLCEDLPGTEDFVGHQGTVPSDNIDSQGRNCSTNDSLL
# [27] = target: AP-2 complex subunit beta (Homo sapiens) (UniProt P63010); assay: inhibitors of arrestin peptide binding to AP2, pilot screen, biochemical, validation set, GST-AP2 beads, flow cytometry (AID 504541;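 active = inhibition above 54%, about 3 SD of non-fluorescent compounds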;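 also: AP2 carries R879A mutation and is captured from E. coli lysate; bead-bound FITC arrestin peptide fluorescence measuring arrestin peptide binding to AP2; 0% = DMSO wells and 100% = excess unlabeled arrestin peptide control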); conditions: FITC arrestin peptide, at 10 µM, stronger effect = higher value, AP2 beta2 appendage fragment, R879A mutant
# AP-2 complex subunit beta (Homo sapiens), sequence (P63010 whole entry, looked up, the tested form may be a part, one chain of several): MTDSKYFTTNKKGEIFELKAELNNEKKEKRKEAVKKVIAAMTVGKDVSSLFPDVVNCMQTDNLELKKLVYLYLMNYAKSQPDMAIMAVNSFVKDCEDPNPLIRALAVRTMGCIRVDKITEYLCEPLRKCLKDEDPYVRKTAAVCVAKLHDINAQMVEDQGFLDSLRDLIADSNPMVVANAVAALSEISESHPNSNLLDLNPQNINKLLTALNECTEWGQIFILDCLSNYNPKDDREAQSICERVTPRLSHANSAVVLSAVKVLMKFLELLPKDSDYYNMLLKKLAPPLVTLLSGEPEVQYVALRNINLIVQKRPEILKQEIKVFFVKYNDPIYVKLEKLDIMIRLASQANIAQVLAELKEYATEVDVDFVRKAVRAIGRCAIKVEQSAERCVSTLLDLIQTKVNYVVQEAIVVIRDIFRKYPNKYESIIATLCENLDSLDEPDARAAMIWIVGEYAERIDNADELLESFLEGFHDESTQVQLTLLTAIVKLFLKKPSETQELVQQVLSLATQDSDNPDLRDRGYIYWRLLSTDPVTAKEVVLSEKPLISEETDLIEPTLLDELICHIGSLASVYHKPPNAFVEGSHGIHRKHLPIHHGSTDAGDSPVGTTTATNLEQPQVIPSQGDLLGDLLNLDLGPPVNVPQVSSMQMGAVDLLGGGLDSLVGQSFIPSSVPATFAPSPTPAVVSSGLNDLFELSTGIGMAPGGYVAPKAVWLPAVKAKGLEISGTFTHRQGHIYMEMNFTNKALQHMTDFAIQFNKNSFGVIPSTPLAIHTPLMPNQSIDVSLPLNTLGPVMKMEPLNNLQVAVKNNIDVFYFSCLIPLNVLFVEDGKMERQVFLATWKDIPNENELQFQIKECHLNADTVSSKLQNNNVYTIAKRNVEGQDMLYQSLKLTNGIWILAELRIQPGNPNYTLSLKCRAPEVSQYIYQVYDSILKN
# [28] = yeast V-ATPase proton transport modulators, S. cerevisiae, pHLuorin, HTS validation (AID 504600; in the data active = response above about 15%;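 also: plate controls were DMSO for no effect and reference compound for full effect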); conditions: S. cerevisiae pHLuorin cytosolic pH, at 10 µM, stronger effect = higher value
# [29] = system: anti-desmoglein-3 scFv antibody binding to human DSG3; assay: inhibitors of anti-DSG3 scFv binding to DSG3, pilot screen, biochemical, validation compound set, bead-based, flow cytometry (AID 588368;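 active = binding below the plate cutoff, the plate median minus 3 SD, with a reading above zero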;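 also: signal is the median channel fluorescence of bead-bound GFP antibody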); conditions: Protein G beads, DSG3-Fc, scFv-GFP binding, at 10 µM, stronger effect = lower value
# [30] = inhibitors of fungal efflux pumps CDR1, CDR2, MDR1, pilot screen, validation compound set, multiplex, phenotypic (AID 588506;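 active = efflux inhibition above 0.42, the validation set average plus 4 SD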;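 also: Nile Red retained in cells so higher fluorescence means more efflux inhibition; 0 = negative control wells and 1 = enniatin B 25 µM full block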); conditions: S. cerevisiae pump-expressing triplex, Nile Red efflux flow cytometry; at 10 µM; stronger effect = higher value; the pumps come from Candida albicans
# [31] = target: ATP-binding cassette sub-family B member 6 (Homo sapiens) (UniProt Q9NP58); assay: ABCB6 transporter inhibitors, pilot screen, K562-ABCB6 cells, flow cytometry, validation set (AID 588550;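 active = inhibition above the screen-wide mean plus 3 SD, about 51%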;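 also: 0% = DMSO wells and 100% = benzethonium chloride 70 µM positive control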); conditions: K562-ABCB6 porphyrin accumulation, 1 h, at 10 µM, stronger effect = higher value
# ATP-binding cassette sub-family B member 6 (Homo sapiens), sequence (Q9NP58 whole entry, looked up): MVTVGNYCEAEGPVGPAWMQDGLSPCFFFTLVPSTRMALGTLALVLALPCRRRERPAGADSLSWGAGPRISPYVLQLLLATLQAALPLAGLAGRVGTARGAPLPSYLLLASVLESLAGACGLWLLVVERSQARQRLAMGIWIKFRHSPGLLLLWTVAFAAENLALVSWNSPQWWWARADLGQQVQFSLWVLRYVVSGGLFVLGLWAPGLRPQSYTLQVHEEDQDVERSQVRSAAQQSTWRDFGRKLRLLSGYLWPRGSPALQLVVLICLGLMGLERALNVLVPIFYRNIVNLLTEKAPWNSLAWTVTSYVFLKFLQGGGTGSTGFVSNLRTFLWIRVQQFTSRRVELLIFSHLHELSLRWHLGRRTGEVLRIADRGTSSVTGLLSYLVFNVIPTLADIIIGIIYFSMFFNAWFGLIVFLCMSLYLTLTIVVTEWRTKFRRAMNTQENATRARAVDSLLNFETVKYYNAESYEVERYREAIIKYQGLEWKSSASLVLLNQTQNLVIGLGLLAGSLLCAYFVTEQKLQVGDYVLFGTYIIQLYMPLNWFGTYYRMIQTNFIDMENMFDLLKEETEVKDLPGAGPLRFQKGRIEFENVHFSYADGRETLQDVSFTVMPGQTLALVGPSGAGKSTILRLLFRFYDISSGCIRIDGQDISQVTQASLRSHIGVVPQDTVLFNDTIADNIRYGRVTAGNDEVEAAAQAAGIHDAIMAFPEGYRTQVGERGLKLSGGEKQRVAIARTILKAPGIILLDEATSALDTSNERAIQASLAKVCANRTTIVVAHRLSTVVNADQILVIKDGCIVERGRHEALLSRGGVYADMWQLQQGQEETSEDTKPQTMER
# [32] = promoters of myeloid differentiation in arrested cells, primary screen, cell-based, GFP/MAC1 double positive, flow cytometry, validation set (AID 588685;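 active = differentiation response of at least 50%, scaled between solvent and reference control, from cells with both markers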;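 also: compound exposure lasts four days before antibody staining and flow analysis; 0% = DMSO wells and 100% = 5 µM fulvestrant positive control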); conditions: ER-HoxA9 marrow cells, stronger effect = higher value, normalized: vehicle 0, fulvestrant 100
# [33] = measured here: daughter cell gate
# [34] = measured here: mother cell gate
# [35] = measured here: daughter cell gate response
# [36] = measured here: mother cell gate response
smiles,measurement,setting,value
CCOC(=O)N1CCN(C(=O)CCc2ccc(S(=O)(=O)NCCc3ccccc3)cc2)CC1,outcome,[1],inactive
same,"fluorescence, percent of control (lower = inhibition)",[2],48.3%
same,"GTP binding, percent of control",[3],57.7%
same,outcome,[4],inactive
same,"GTP binding signal, raw median fluorescence (lower = inhibition) (MCF (arbitrary fluorescence units))",[5],0
same,outcome,[6],inactive
same,GFP response vs DMSO,[7],99.3% (inactive)
same,GFP response vs DMSO,[7]; [33],100%
same,GFP response vs DMSO,[7]; [34],97.8%
same,GFP response relative to DMSO,[8],95.3% (inactive)
same,GFP response relative to DMSO,[8]; [35],99%
same,GFP response relative to DMSO,[8]; [36],94.4%
same,GFP response vs DMSO,[9],101% (inactive)
same,"GFP response, % of DMSO",[10],108% (inactive)
same,"GFP response, % of DMSO",[11],100% (inactive)
same,"GFP response, % of DMSO",[11]; [33],101%
same,"GFP response, % of DMSO",[11]; [34],100%
CCOc1nnc(C)c2c(C)n(-c3cccc(OC)c3)nc12,outcome,[1],inactive
same,"fluorescence, percent of control (lower = inhibition)",[2],55.9%
same,"GTP binding, percent of control",[3],67.2%
same,outcome,[4],inactive
same,"GTP binding signal, raw median fluorescence (lower = inhibition) (MCF (arbitrary fluorescence units))",[5],194
same,outcome,[6],inactive
same,GFP response vs DMSO,[7],104% (inactive)
same,GFP response vs DMSO,[7]; [33],102%
same,GFP response vs DMSO,[7]; [34],106%
same,GFP response relative to DMSO,[8],98.7% (inactive)
same,GFP response relative to DMSO,[8]; [35],98.7%
same,GFP response relative to DMSO,[8]; [36],100%
same,GFP response vs DMSO,[9],102% (inactive)
same,"GFP response, % of DMSO",[10],99.8% (inactive)
same,"GFP response, % of DMSO",[11],108% (inactive)
same,"GFP response, % of DMSO",[11]; [33],105%
same,"GFP response, % of DMSO",[11]; [34],109%
CN(c1ccccc1)c1ccc(/C=c2\s/c(=C(/C#N)C(=O)C(C)(C)C)n(Cc3ccco3)c2=O)cc1,outcome,[1],inactive
same,"fluorescence, percent of control (lower = inhibition)",[2],160%
same,"GTP binding, percent of control",[3],157%
same,outcome,[4],inactive
same,"GTP binding signal, raw median fluorescence (lower = inhibition) (MCF (arbitrary fluorescence units))",[5],180
same,outcome,[6],inactive
same,RGS16–Galpha-o binding response,[12],551%
same,RGS19–Galpha-o binding response,[13],4650%
same,RGS7–Galpha-o binding response,[14],421%
same,RGS8–Galpha-o binding response,[15],134%
same,GFP response vs DMSO,[7],118% (inactive)
same,GFP response vs DMSO,[7]; [33],118%
same,GFP response vs DMSO,[7]; [34],116%
same,GFP response relative to DMSO,[8],235% (active)
same,GFP response relative to DMSO,[8]; [35],240%
same,GFP response relative to DMSO,[8]; [36],231%
same,GFP response vs DMSO,[9],309% (active)
same,"GFP response, % of DMSO",[10],126% (inactive)
same,"GFP response, % of DMSO",[11],231% (active)
same,"GFP response, % of DMSO",[11]; [33],229%
same,"GFP response, % of DMSO",[11]; [34],230%
same,fluorescence change (kMESF span),[16],19.9 (inactive)
O=C1/C(=C\c2cccnc2)Sc2ccccc21,outcome,[1],inactive
same,"fluorescence, percent of control (lower = inhibition)",[2],29.1%
same,"GTP binding, percent of control",[3],62.4%
same,outcome,[4],inactive
same,outcome,[6],inactive
Cc1ccc(CSc2nc3[nH]ncc3c(=O)[nH]2)cc1,outcome,[1],inactive
same,"fluorescence, percent of control (lower = inhibition)",[2],37.4%
same,"GTP binding, percent of control",[3],80.6%
same,outcome,[4],inactive
same,"GTP binding signal, raw median fluorescence (lower = inhibition) (MCF (arbitrary fluorescence units))",[5],173
same,outcome,[6],inactive
O=C(O)c1ccccc1OCCOc1ccccc1,outcome,[1],inactive
same,"fluorescence, percent of control (lower = inhibition)",[2],82.8%
same,"GTP binding, percent of control",[3],81.1%
same,outcome,[4],inactive
same,"GTP binding signal, raw median fluorescence (lower = inhibition) (MCF (arbitrary fluorescence units))",[5],297
same,outcome,[6],inactive
same,percent of DMSO control GFP,[17],93.4% (inactive)
same,GFP response vs DMSO,[18],98.8% (inactive)
same,percent response of DMSO control,[19],83.1% (inactive)
same,GFP response vs DMSO,[20],129% (inactive)
same,"GFP response, % of DMSO",[21],77.1% (inactive)
same,double positive events,[22],66%
same,vesicle binding response,[22],133% (inactive)
same,inhibition,[23],2.55% (inactive)
same,superoxide response (% of plate),[24],43.5% (active)
same,aptamer binding inhibition,[25],2% (inactive)
same,response,[26],32.2% (inactive)
same,inhibition,[27],52.1% (inactive)
same,response,[28],-1.15% (inactive)
same,binding (% of control),[29],96% (inactive)
same,efflux inhibition (fraction of control),[30],0.74 (active)
same,inhibition,[31],8% (inactive)
same,differentiation response,[32],34.6% (inactive)

# Source: PubChem BioAssay
